Composite z-score and z-score data for nine compounds are collected here from PubChem BioAssay.

Test [1] can be described thus: small molecules captured by biotinylated probe aFSTL3 – biochemical, small-molecule microarray, fluorescence 635/667, stem cell growth factor project, primary screen (AID 1064).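 Further: measures binding of the biotinylated anti-FSTL3 antibody to printed compounds.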 Conditions: higher = more signal.
Test [2] in a line: binders from COS7 lysate, DM2A8 probe, primary screen, torsin A project, cell lysate, small-molecule microarray, fluorescence 635/667 (AID 1065). Conditions: higher = more signal, COS7 lysate expressing mutant human TOR1A.
The nature of test [3]: small molecules captured by biotinylated probe aFGF2 – biochemical, small-molecule microarray, fluorescence 635/667, stem cell growth factor project, primary screen (AID 1067).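 Further: measures binding of biotinylated aFGF2 protein to printed compounds on slides; z-score merges feature fluorescence and signal-to-noise across triplicate slides.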 Conditions: higher = more signal.
Test [4] can be described thus: small molecules captured by biotinylated probe aFGF10 – biochemical, small-molecule microarray, fluorescence 635/667, stem cell growth factor project, primary screen (AID 1071).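 Further: score merges 667 nm spot intensity and signal to noise from triplicate slides.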 The note with it: higher = more signal.
In test [5] the target is Neurogenic locus notch homolog protein 2 (Homo sapiens) (UniProt Q04721). As to the kind of experiment: small molecules binding Notch2 protein – biochemical, small-molecule microarray, 635 nm fluorescence, stem cell growth factors, primary screen (AID 1073). The note with it: higher = more signal.
Chain of Neurogenic locus notch homolog protein 2 (Homo sapiens) (Q04721 whole entry, looked up, canonical isoform): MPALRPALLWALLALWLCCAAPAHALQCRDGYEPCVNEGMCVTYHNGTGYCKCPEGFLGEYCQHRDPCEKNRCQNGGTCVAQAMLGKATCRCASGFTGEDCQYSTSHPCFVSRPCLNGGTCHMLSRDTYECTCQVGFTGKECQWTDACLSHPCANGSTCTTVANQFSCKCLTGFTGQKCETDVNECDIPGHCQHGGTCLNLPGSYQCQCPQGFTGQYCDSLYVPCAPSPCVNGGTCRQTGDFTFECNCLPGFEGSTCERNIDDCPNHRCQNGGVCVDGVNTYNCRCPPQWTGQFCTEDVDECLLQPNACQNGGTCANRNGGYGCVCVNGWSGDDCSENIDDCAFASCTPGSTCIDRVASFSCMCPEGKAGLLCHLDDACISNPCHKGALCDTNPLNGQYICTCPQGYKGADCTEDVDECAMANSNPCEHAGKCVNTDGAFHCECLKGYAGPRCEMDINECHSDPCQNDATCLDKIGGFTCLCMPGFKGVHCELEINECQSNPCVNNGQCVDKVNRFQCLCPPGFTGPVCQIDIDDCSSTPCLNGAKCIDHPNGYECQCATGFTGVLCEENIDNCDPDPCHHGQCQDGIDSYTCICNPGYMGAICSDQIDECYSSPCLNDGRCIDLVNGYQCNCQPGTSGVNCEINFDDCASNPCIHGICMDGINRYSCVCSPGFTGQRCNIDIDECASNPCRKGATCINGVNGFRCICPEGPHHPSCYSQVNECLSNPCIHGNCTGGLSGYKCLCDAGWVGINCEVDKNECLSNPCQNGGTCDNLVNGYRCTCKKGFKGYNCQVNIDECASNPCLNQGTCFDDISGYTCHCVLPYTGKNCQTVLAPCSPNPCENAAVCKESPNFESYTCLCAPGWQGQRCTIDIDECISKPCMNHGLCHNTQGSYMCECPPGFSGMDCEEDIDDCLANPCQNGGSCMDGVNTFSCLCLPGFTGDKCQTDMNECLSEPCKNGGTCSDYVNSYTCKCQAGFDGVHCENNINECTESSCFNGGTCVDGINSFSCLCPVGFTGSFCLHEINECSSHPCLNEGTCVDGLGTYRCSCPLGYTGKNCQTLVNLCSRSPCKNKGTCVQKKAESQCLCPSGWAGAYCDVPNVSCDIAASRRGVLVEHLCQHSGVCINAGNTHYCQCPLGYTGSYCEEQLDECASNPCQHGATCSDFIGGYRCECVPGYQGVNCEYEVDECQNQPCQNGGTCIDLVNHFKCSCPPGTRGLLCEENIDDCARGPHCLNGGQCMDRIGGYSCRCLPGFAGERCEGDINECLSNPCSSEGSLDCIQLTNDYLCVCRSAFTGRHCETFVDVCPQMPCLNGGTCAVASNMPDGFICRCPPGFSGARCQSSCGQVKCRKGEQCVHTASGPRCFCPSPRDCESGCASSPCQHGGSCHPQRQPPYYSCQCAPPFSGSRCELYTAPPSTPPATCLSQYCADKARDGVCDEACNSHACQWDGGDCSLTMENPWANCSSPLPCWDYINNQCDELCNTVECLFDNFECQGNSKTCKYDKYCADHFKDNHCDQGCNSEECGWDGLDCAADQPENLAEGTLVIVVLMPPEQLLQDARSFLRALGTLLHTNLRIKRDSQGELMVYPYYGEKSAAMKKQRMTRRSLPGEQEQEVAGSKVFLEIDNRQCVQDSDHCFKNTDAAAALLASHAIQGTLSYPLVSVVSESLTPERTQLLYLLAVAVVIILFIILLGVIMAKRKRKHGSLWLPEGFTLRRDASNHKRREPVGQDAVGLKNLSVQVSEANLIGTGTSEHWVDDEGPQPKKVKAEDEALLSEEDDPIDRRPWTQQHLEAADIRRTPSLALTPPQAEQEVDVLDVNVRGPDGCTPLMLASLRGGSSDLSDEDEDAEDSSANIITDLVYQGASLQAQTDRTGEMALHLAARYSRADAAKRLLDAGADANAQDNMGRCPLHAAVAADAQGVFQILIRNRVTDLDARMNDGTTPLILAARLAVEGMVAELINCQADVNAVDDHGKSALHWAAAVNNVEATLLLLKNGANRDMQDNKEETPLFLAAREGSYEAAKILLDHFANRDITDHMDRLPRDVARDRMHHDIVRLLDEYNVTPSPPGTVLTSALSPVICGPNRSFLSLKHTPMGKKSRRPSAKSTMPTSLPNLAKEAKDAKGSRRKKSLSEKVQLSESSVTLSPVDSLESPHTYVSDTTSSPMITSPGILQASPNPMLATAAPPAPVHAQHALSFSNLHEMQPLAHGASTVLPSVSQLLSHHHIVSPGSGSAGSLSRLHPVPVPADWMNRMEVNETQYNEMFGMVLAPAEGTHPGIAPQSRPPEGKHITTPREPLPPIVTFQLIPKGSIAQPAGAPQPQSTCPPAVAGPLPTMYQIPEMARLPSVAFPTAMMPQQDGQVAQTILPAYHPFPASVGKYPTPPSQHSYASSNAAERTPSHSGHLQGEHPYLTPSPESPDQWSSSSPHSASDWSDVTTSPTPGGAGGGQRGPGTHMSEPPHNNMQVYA
Test [6] has as its target Pro-neuregulin-1, membrane-bound isoform (Homo sapiens) (UniProt Q02297). As to the kind of experiment: small molecules binding neuregulin-1 protein – biochemical, small-molecule microarray, fluorescence 635/667, psychiatric disease protein project, primary screen (AID 1075).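 Further: score combines 667 nm spot fluorescence with signal to noise.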 Conditions: NRG1 binding, 635 nm fluorescence, higher = more signal.
Test [7] concerns Neuregulin-1 EGF-like domain. The experiment in a line: small molecules binding NRG1 EGF domain – biochemical, small-molecule microarray, 635 nm fluorescence, primary screen (AID 1081).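 Further: binding of the protein to compounds printed on small-molecule microarray slides.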 The note with it: higher = more signal.
Test [8] is described as follows: FRG1 expression reporter modulators in myotubes – cell-based, C2C12 myotubes, firefly/Renilla luciferase, luminescence, FRG1 inhibition for FSHD, primary screen (AID 1084). The note with it: FRG1 promoter luciferase, higher = more signal, called active from +8 up or from −8 down.
The nature of test [9]: small molecules captured by biotinylated probe aFST – biochemical, small-molecule microarray, fluorescence 635/667, stem cell growth factor project, primary screen (AID 1086).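 Further: score merges 667 nm fluorescence with signal-to-noise of each printed compound spot.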 Conditions: higher = more signal.
Test [10] in a line: binders of probe aHhip on microarray, primary screen, stem cell growth factor project, biochemical, small-molecule microarray, fluorescence 635/667 (AID 1087).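 Further: score merges spot fluorescence at 667nm with spot signal to noise ratio.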 The note with it: higher = more signal.
For test [11], the system named is PRMT1 (protein arginine N-methyltransferase 1). The experiment in a line: small molecules binding arginine methyltransferase PRMT1 – biochemical, small-molecule microarray, 635 nm fluorescence, primary screen (AID 1088).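 Further: binding of Prmt1 protein to compounds spotted on small-molecule microarray slides.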 The note with it: higher = more signal.
Test [12] is described as follows: growth effects on S. cerevisiae YJM789 – YJM789 clinical isolate, OD600, 24 h, basal, primary screen (AID 1089).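 Further: growth of clinical yeast isolate S. cerevisiae YJM 789 seeded 1000 cells per well; test concentration not given here.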 Conditions: higher = more signal, called active from +8 up or from −8 down.
Test [13] in a line: S. pombe growth modifiers, basal conditions – strain 972, OD600, 24 h, no modulator, primary screen (AID 1090).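 Further: basal condition with compound alone and no growth modifier present; test concentration not given here.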 Conditions: S. pombe 972 growth, higher = more signal, called active from +8 up or from −8 down.
Test [14] is described as follows: budding yeast growth modifiers under rapamycin – strain BY4716, OD600, 96 h, primary screen (AID 1091). Further: test concentration not given here. The note with it: S. cerevisiae BY4716 + rapamycin, higher = more signal, called active from +8 up or from −8 down.
The target in test [15] is Torsin-1A-interacting protein 2 (Homo sapiens) (UniProt Q8NFQ8). As to the kind of experiment: small molecules binding lysate-expressed LULL1 – cell lysate, human LULL1 lysate, 635/667 nm fluorescence, primary screen (AID 1092).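 Further: probe is lysate of COS7 cells overexpressing human LULL1; score merges per-feature 667 nm fluorescence with signal-to-noise.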 The note with it: small-molecule microarray, hLULL1 lysate binding, 635 nm fluorescence; higher = more signal.
Test [16] can be described thus: optical density change of DRC41 E. coli – strain DRC41, OD650, 24 h, E. coli filamentation project, primary screen (AID 1093).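 Further: MC1000 strain lacking acrAB efflux and sulA so SOS filamentation is blocked; test concentration not given here.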 The note with it: E. coli DRC41 growth, higher = more signal, called active from +8 up or from −8 down.
The nature of test [17]: probe aLefty2 binding to arrayed compounds – biochemical, biotinylated probe, 635/667 nm fluorescence, primary screen (AID 1094).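 Further: score merges spot fluorescence near 667 nm with spot signal-to-noise ratio.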 Conditions: small-molecule microarray, higher = more signal.
Test [18] deals with Noggin (protein binding on small-molecule microarray). As to the kind of experiment: small molecules binding Noggin protein – biochemical, 635/667 nm fluorescence, primary screen (AID 1095).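 Further: score merges 667 nm feature fluorescence with signal to noise over triplicate slides.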 Conditions: 635 nm fluorescence, higher = more signal.
Test [19] deals with Neurogenic locus notch homolog protein 3 (Homo sapiens) (UniProt Q9UM47). The experiment in a line: small molecules binding NOTCH3 protein – biochemical, 635/667 nm fluorescence, primary screen (AID 1096). The note with it: small-molecule microarray, 635 nm fluorescence, higher = more signal.
Chain of Neurogenic locus notch homolog protein 3 (Homo sapiens) (Q9UM47 whole entry, looked up): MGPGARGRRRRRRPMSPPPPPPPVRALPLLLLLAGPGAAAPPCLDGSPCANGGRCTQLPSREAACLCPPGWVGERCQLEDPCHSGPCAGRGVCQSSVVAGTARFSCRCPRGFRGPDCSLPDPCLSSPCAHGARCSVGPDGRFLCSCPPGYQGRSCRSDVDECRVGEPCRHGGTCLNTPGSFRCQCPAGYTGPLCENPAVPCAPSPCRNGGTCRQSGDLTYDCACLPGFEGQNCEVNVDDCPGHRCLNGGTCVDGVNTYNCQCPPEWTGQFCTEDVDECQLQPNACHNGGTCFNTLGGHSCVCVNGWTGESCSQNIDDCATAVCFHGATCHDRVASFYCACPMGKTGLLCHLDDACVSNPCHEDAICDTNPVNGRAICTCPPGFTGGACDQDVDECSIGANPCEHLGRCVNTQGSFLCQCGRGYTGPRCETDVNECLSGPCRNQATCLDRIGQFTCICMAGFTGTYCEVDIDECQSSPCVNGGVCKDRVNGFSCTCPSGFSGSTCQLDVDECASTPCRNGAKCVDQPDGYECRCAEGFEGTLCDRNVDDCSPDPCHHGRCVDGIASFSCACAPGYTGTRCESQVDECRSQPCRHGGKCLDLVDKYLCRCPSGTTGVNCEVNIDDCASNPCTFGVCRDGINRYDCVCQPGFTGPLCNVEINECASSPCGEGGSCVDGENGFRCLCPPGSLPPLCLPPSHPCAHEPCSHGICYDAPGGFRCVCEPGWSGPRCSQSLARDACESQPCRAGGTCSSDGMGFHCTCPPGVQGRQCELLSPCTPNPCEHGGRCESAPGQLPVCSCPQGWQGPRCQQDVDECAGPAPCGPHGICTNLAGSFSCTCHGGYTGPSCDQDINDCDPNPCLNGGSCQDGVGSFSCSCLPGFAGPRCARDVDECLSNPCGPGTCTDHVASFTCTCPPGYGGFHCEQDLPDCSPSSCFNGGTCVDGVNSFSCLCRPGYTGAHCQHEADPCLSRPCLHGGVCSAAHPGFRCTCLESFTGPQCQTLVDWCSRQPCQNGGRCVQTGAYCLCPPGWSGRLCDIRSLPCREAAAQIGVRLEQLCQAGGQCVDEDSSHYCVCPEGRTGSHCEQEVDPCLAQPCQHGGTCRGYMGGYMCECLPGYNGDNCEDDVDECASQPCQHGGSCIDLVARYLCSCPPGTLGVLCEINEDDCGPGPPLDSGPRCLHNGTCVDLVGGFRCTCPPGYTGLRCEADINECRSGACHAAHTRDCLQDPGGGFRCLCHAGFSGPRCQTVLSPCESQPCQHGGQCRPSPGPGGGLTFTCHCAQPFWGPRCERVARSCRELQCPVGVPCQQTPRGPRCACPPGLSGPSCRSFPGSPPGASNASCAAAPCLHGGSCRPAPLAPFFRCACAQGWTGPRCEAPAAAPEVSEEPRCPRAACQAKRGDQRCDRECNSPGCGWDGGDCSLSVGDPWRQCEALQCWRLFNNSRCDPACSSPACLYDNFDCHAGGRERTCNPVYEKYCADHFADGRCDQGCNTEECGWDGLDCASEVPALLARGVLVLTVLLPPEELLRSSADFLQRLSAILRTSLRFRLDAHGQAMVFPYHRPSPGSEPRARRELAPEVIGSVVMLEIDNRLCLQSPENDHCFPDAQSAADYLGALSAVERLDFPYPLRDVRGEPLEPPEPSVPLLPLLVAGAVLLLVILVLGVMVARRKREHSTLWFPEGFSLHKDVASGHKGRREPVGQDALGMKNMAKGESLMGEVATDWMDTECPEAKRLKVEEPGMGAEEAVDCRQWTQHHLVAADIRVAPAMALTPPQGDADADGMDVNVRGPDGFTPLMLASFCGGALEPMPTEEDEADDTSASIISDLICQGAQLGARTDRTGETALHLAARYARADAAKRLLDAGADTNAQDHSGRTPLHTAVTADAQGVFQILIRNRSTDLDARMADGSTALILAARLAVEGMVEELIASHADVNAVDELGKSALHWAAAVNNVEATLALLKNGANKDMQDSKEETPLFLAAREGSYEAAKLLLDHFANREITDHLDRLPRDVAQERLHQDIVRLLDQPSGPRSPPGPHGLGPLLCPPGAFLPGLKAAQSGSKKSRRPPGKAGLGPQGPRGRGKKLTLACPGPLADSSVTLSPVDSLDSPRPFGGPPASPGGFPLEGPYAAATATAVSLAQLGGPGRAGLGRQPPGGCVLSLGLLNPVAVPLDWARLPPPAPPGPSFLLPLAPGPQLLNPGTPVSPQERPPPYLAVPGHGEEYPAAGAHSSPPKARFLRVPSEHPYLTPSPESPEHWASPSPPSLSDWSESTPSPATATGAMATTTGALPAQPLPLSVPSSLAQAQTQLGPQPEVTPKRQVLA
A short description of test [20]: probe aEGFR binding to arrayed compounds – biochemical, biotinylated probe, 635/667 nm fluorescence, primary screen (AID 1097).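 Further: probe is a biotinylated anti-EGFR antibody binding compounds printed on slides; score combines fluorescence near 667 nm and signal to noise of each spot.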 The note with it: small-molecule microarray, higher = more signal.

Structures are written as SMILES. Calls of active or inactive are those of the source.

For the compound `COC(=O)C(CC#Cc1ccc2c(c1)[C@]1(C(=O)N2)[C@H](c2ccc(OCCO)cc2)N2[C@H](c3ccccc3)[C@H](c3ccccc3)OC(=O)[C@H]2[C@@H]1C(N)=O)C(=O)OC`, the composite z-score in test [1] turned out to be 0.0757; in test [2], 0.268; in test [3], 0.187; in test [4] it was 0.489; in test [5], 0.0619; in test [6], 1.26. The composite z-score was 1.17 in test [7]; -0.0778 in test [9]; 0.0826 in test [10]; 1.06 in test [11]; 2.03 in test [15]; -0.134 in test [17]. Besides, the composite z-score in test [18] is 0.122; in [19], 0.0497; in test [20] it was -0.19. The z-score in test [8] is 2.1 (inactive); in test [12], 1.76 (inactive); in test [13] it was 1.23 (inactive); in test [14], 6.23 (inactive); in test [16] it was -0.0446 (inactive).

Take `COc1ccc([Si](C)(C)[C@@H]2[C@@H](CC(=O)N(CCO)Cc3ccccc3)O[C@]3(C(=O)N(Cc4cccc(I)c4)c4ccccc43)[C@H]2C)cc1`: the composite z-score in test [1] is 2.68; in test [2], 1.17; in test [3], -0.0422; in test [4], 0.396; in test [5], 0.779; in test [6] it was 0.496. For the same compound, the composite z-score in [7] was determined as 1.13; in test [9], 0.42; in test [10] it was 0.572; in test [11], 1.46; in test [15], 0.444; in [17] it was 0.0553. In addition, the composite z-score in [18] stood at 1.51; in [19] it was 1.07; in test [20] it was 0.0102. Further, the z-score in test [8] was -0.939 (inactive); in test [12], -0.0171 (inactive); in [13] it was 1.27 (inactive); in [14], 3.46 (inactive); in test [16], 0.645 (inactive).

Consider `CC1C2C(CCCO)=CC(C3C(=O)N(C(N)=O)C(=O)C23)N1Cc1cccc(OC(F)(F)F)c1` (stereo not given), for which the composite z-score in [1] was -0.261; in [2] it was 0.913; in test [3], -0.0558; in test [4], 0.767; in [5], 0.53; in test [6], 1.18. The composite z-score in test [7] is 1.28; in test [9], 0.269; in [10], 0.0659; in test [11], 1.31; in [15], 2.79; in [17], -0.139. For the same compound, the composite z-score in [18] was 0.487; in test [19], 0.628; in test [20], -0.0828. Further, the z-score in test [8] is 1.88 (inactive); in test [12], -3.02 (inactive); in test [13] it was -0.198 (inactive); in test [14], 0.58 (inactive); in test [16], 0.262 (inactive).

Regarding `CCCC[C@@H](O)C1=C(C)Cn2c(=O)n(-c3ccccc3)c(=O)n2[C@H]1CO`, the composite z-score in test [1] was -0.571; in test [2] it was -0.0827; in test [3], -0.092; in test [4], 0.361; in test [5], -0.362; in test [6], -0.773. The composite z-score was -0.151 in test [7]; -0.378 in test [9]; 0.0053 in test [10]; -0.23 in test [11]; -0.249 in test [15]; -0.218 in [17]. In addition, the composite z-score in [18] was -0.0422; in test [19], -0.839; in [20], -0.0517. Also, the z-score was -0.755 (inactive) in test [8]; -1.43 (inactive) in test [12]; -1.39 (inactive) in test [13]; -0.846 (inactive) in test [14]; 2.53 (inactive) in test [16].

Turning to `COc1ccc(C(=O)Nc2cccc(CN3C(=O)[C@]4(O[C@H](CC(=O)N(CCO)Cc5ccccc5)[C@@H]([Si](C)(C)c5ccc(OC)cc5)[C@@H]4C)c4ccccc43)c2)cc1`, the composite z-score in [1] was -0.211; in test [2] it was 0.333; in [3], -0.0695; in test [4], 0.792; in test [5], 0.784; in test [6], 0.61. For the same compound, the composite z-score in [7] was 0.958; in test [9], -0.16; in test [10], 0.2; in test [11] it was 1.05; in [15] it was 1.69; in test [17] it was 0.0553. Further, the composite z-score was 0.701 in test [18], 0.255 in test [19] and -0.0251 in [20]. For the same compound, the z-score was -1.07 (inactive) in test [8]; 1.22 (inactive) in test [12]; 0.706 (inactive) in test [13]; 3.65 (inactive) in test [14]; 0.854 (inactive) in test [16].

For the compound `O=C(c1ccccc1)N1Cc2ccccc2C[C@@]2(N=C(c3ccc(OCCCO)cc3)O[C@H]2c2ccccc2)C1=O`, the composite z-score in [1] is -0.302; in test [2] it was 0.564; in test [3], -0.0538; in [4], 0.458; in [5] it was 1.13; in test [6], 1.05. The composite z-score in test [7] was 1.21; in test [9], 0.229; in test [10] it was 0.201; in test [11], 1.54; in test [15] it was 2.81; in test [17] it was -0.0982. Besides, the composite z-score was found to be 1.73 in test [18], 1.09 in [19] and 0.024 in test [20]. The z-score in test [8] was -3.39 (inactive); in [12], -0.68 (inactive); in [13], -10.3 (active); in test [14] it was 5.51 (inactive); in [16], -0.231 (inactive).

As to `COC(=O)C1=CC(CCCO)=CC(c2ccc(CN3CCCC3)cc2)N(C)C=C1C(=O)OC` (stereo not given), the composite z-score is 0.114 in test [1]; 1.34 in test [2]; 0.0755 in test [3]; 1.21 in test [4]; 1.13 in [5]; 1.93 in test [6]. For the same compound, the composite z-score was 1.18 in test [7]; 0.989 in test [9]; -0.219 in test [10]; 0.853 in test [11]; 3.4 in [15]; 0.0723 in test [17]. Further, the composite z-score in [18] is -0.2; in [19], 0.276; in [20], 0.0816. Further, the z-score was 0.48 (inactive) in test [8]; -0.512 (inactive) in test [12]; 0.0939 (inactive) in [13]; -0.19 (inactive) in test [14]; 0.0791 (inactive) in test [16].

Take `CCCCCN1CC=CC23O[C@@H]4/C=C\CCCOC(=O)C4[C@H]2C(=O)N(CCO)[C@@H]3C1=O` (stereo not given in full): the composite z-score in test [1] was 0.0382; in [2], 0.351; in test [3], -0.133; in test [4], -0.148; in [5] it was -0.326; in [6] it was 0.913. Also, the composite z-score is 1.5 in test [7]; -0.345 in [9]; -0.223 in test [10]; -0.0525 in [11]; 3.42 in test [15]; -0.134 in test [17]. In addition, the results for the composite z-score in test [18], in test [19] and in test [20] were 0.486, -0.285 and -0.0987, respectively. For the same compound, the z-score in test [8] is -0.345 (inactive); in [12], -0.402 (inactive); in test [13], -1.15 (inactive); in test [14], -1.46 (inactive); in [16], 3.22 (inactive).

Turning to `COC(=O)[C@@]1(Cc2ccc(F)cc2)[C@H]2c3cc(C(=O)N4CCCC4)n(Cc4ccc(OC(F)(F)F)cc4)c3C[C@H]2CN1C(=O)c1ccccc1`, the composite z-score in [1] was 0.262; in test [2], -0.292; in [3] it was 0.0336; in [4] it was 0.334; in test [5], 1.08; in [6], 0.621. The composite z-score in [7] is 0.71; in test [9] it was 0.401; in test [10], -0.0074; in test [11], -1.08; in test [15], 2.1; in test [17] it was -0.0238. In addition, the composite z-score in [18] was -1.2; in [19], -1.23; in test [20], -0.0472. For the same compound, the z-score in test [8] is 1.45 (inactive); in test [12] it was 0.646 (inactive); in [13], 0.693 (inactive); in [14] it was -0.16 (inactive); in [16], -1.01 (inactive).
